Luc counter – Counterscreen for Luciferase (Kinase-Glo TM) Inhibition | 0.28% of 200,000 active | Kinase-Glo luciferase, ATP luminescence, 8 min | Luciferin 4-monooxygenase (Photuris pensylvanica), Q27757 | Potency, µM (titrated, usually from 38.3 µM), actives largely listed as inhibitors | AID 1379, 2008; further: nearly all actives have a fitted effect of over 60% in size
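Kinase-Glo luciferase light output from ATP and luciferin was measured with 10 uM ATP, within the enzyme's linear range. Buffer: 50 mM imidazole pH 7.2, 50 mM KCl, 7 mM MgCl2, 0.01% Tween 20, 0.05% BSA; luminescence read after 8 min at ambient temperature.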
Gal4-VP16 FLuc – VP16 counterscreen qHTS for inhibitors of ROR gamma transcriptional activity. AID 2546, 2010. Drosophila S2 Gal4-VP16 UAS-luciferase, luminescence, 20 h. 3.5% of 310,000 active. Potency, µM (doses to about 53.6 µM), actives largely listed as inhibitors;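 further: Gal4-VP16 expression switched on by copper sulfate through the metallothionein promoter; nearly all actives have a fitted effect of over 50% in size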
RORg inh – qHTS for inhibitors of ROR gamma transcriptional activity | Potency, µM (top dose mostly 53.6 µM), usual class: inhibitors | Drosophila S2 Gal4-RORgamma UAS-luciferase reporter, 20 h | 5.4% of 310,000 active | AID 2551, 2010 | Nuclear receptor ROR-gamma (Mus musculus), P51450; further: nearly all actives have a fitted effect of over 60% in size
Target sequence (P51450 whole entry, looked up, the tested form may be a part): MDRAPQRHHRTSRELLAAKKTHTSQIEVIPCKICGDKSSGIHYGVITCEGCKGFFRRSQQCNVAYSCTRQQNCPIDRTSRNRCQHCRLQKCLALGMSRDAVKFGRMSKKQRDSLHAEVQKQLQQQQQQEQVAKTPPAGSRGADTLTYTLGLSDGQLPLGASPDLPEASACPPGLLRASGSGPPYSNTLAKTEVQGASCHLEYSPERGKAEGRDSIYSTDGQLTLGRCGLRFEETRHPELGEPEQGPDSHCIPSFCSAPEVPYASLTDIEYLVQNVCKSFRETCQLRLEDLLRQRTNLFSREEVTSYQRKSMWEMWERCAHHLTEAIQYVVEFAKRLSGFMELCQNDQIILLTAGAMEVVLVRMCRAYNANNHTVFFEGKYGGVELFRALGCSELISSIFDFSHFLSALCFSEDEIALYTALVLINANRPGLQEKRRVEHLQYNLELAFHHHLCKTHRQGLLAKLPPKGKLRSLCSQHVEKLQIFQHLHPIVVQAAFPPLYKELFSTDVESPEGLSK
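Drosophila S2 cells stably expressing Gal4-DBD/mouse RORγ fusion under metallothionein promoter plus UAS-luciferase; compound 1 h, then 700 uM CuSO4 induction for 20 h at ambient temperature; inhibition read as reduced luminescence.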
Large screens that a line does not name were inactive; ! = a repeat was not active. Sampled rows, rich in hits. Any-hit rate of the full collection: about 6.4%. The call rests on the fitted dose curve; in most records, active means well fitted curve in the direction sought with a large enough effect; inconclusive means small, poorly fitted or top-dose-only effect, or another doubt; inactive means no such curve, though single readings can be large; an effect the other way counts as inactive or inconclusive.

CC(C)(CN)CN	none (no result: Gal4-VP16 FLuc, RORg inh)
COc1ccc(NC(=O)C2Cc3ccccc3O/C2=N\O)cc1 (centres undefined)	none (no result: Luc counter)
COc1ccc(NC(=O)c2cncc(Br)c2)cc1S(N)(=O)=O	RORg inh 11.2µM
CCOC(=O)Cn1ccc(NC(=O)c2ccc(F)cc2)n1	none (no result: Luc counter)
CCOc1ccc(NC(=S)N2CCC(C(O)(c3ccccc3)c3ccccc3)CC2)cc1	Gal4-VP16 FLuc inconclusive, RORg inh 12.6µM
O=C(CCN1CCOCC1)c1ccc(Br)cc1	Gal4-VP16 FLuc 12.6µM, RORg inh inconclusive
COc1ccc(-c2[nH]ncc2-c2csc(C)n2)c(O)c1	Gal4-VP16 FLuc inconclusive
COc1cc(OC)c(OC)cc1CCC(C)NC(=O)Cc1ccccc1 (centres undefined)	none (no result: Luc counter)
O=C(N/N=C/c1ccccc1O)C1CC(=O)N(c2ccc(Cl)cc2)C1 (centres undefined)	Gal4-VP16 FLuc 1.12µM, RORg inh 0.891µM (no result: Luc counter)
N[C@H](Cn1ccc(=O)n(Cc2ccccc2C(=O)O)c1=O)C(=O)O	none
O=C(Nc1ccc(Nc2ccccc2)cc1)C(Cl)(Cl)Cl	RORg inh inconclusive
Cc1onc(-c2ccccc2)c1C(=O)/C=C/N(C)C	none (no result: Luc counter)
CCOC(=O)c1cnc2ccc(OC)cc2c1NCc1ccccc1	Gal4-VP16 FLuc inconclusive, RORg inh inconclusive
O=C(Nc1ccccc1)c1nnn(Cc2ccccc2)c1NC(=O)C(F)(F)F	none
NC(=O)COn1c(SCC(N)=O)nc2ccccc2c1=O	none (no result: Luc counter)
CN1/C(=C\C=Nc2cc(S(=O)(=O)N3CCOCC3)ccc2N2CCOCC2)C(C)(C)c2ccccc21	RORg inh inconclusive
Cc1occc1C(=O)N/N=C/c1ccc(Cl)c([N+](=O)[O-])c1	none
Cc1nc(N)nc2ccccc12	none (no result: Gal4-VP16 FLuc, RORg inh)
CC(C)Oc1cccc(C(=O)Nc2ccc(NC(=O)c3ccco3)cc2)c1	none
O=C(COc1ccccc1)Nc1nnc(-c2ccc3c(c2)CCCC3)o1	Gal4-VP16 FLuc 3.55µM, RORg inh 5.62µM
CC(=C/c1ccccc1)/C=N/NC(=O)c1nnn(-c2nonc2N)c1CN1CCC(C)CC1	RORg inh inconclusive (no result: Luc counter)
O=C(/C=C/c1ccccc1)NC(=S)NNC(=O)c1ccco1	none
OC(CNCc1ccccc1Cl)C(F)(F)F (centres undefined)	none
Oc1ccc2ccccc2c1-c1sc(Nc2ccccc2)n[n+]1-c1ccc(F)cc1	none (no result: Luc counter)
C#CCCOC(=O)N1C2=NC(C(=O)OC)=C(C(=O)OC)[C@@H]3Nc4ccccc4[C@]23C[C@H]1C(=O)OC	none (no result: Gal4-VP16 FLuc, RORg inh)
CCOC(=O)N1CCN(C(=O)COc2ccc(Br)cc2Cl)CC1	none
COC(=O)C/C=C1\c2ccc3c(c2[C@@H](OC)[C@@H]1C)OCO3	none
O=C(CNC(=O)c1ccco1)N/N=C/c1cc(Br)ccc1O	Gal4-VP16 FLuc 11µM, RORg inh 8.9µM (no result: Luc counter)
Cc1ccc(-c2noc(CCC(=O)NCCCN3CCN(c4cccc(Cl)c4)CC3)n2)cc1	Gal4-VP16 FLuc 14.1µM, RORg inh 3.98µM
Cc1nn(-c2ccccc2)c2sc(-c3n[nH]c(=S)o3)cc12	RORg inh 2.8µM
CC(C)C1COC(c2cccn2Cc2ccccc2Cl)=N1 (centres undefined)	RORg inh inconclusive
O=C(NCc1ccccn1)NC12CC3CC(CC(C3)C1)C2	none
COc1cccc(C2C(C)CCC3C(=O)N(C)C(C(C)C)C(=O)N32)c1 (centres undefined)	none (no result: Luc counter)
COc1cc2nc(N(CCN(C)C)C(=O)c3ccc(S(=O)(=O)N(C)CC4CCCO4)cc3)sc2cc1OC (centres undefined)	none (no result: Luc counter)
O=C(O)c1ccc(NC(=S)NC(=O)c2ccc(-c3ccccc3)cc2)cc1	none
COc1ccc(OCCC(=O)Nc2nccs2)cc1	Gal4-VP16 FLuc inconclusive, RORg inh inconclusive
COc1ccc(OC)c(/C=C/C(=O)c2ccc3c(c2)OCCO3)c1	RORg inh 10µM (no result: Luc counter)
COc1cccc(-c2nnc(-c3ccco3)o2)c1	none
CCCn1c(N)c(C(=O)CN2CCc3ccccc3C2)c(=O)n(C)c1=O	none (no result: Luc counter)
Nc1[nH]n2c(=O)c3c(nc2c1N=Nc1ccccc1)CCCC3	none
O=C(c1ccccc1)c1ccccc1	none
CC(=O)NC(=S)NNC(=O)COc1ccc([N+](=O)[O-])cc1	none
Cc1ccc(OCC(=O)Nc2cccc(O)c2)cc1C	none
CC(C)CC(C(=O)Nc1ccccc1)N1C(=O)C2C3C=CC(C3)C2C1=O (centres undefined)	none
Cc1ccccc1-n1sc2cc(F)ccc2c1=O	Gal4-VP16 FLuc 2.8µM, RORg inh 3.2µM
O=c1c2ccccc2nnn1CCO	none (no result: Luc counter)
CC(=O)[C@@]1(O)CC[C@H]2C3CCC4=CC(=O)CC[C@]4(C)C3CC[C@@]21C (some centres undefined)	none (no result: Gal4-VP16 FLuc, RORg inh)
CC/C=C\CC[C@H](O)C1=CCCCC1=O	none (no result: Luc counter)
CC1CN(C(=S)Nc2ccc(Cl)cc2)CC(C)O1 (centres undefined)	none (no result: Luc counter)
O=C(NNC(=S)NC(=O)c1ccc(Br)cc1)c1ccc([N+](=O)[O-])cc1	Gal4-VP16 FLuc inconclusive, RORg inh 11µM (no result: Luc counter)
CCCOc1ccc(C(=O)NC(=S)NNC(=O)c2c(-c3ccccc3)noc2C)cc1	Gal4-VP16 FLuc inconclusive, RORg inh 3.98µM (no result: Luc counter)
CC(SCc1ccccc1)C(=O)NN=C1CCN(C)CC1 (centres undefined)	RORg inh 7.08µM
CCn1nnc2cc(C(=O)NCC(c3ccccc3OC)N(C)C)ccc21 (centres undefined)	none (no result: Luc counter)
Cc1ccccc1C(=O)N1CCN(c2ccc(NC(=S)NC(=O)c3cccs3)cc2)CC1	Gal4-VP16 FLuc 5.6µM, RORg inh 2.8µM
c1ccc(-c2noc(-c3cccc4ccccc34)n2)nc1	Gal4-VP16 FLuc 10µM, RORg inh inconclusive
Nc1cccc2c1C(=O)N(CCOc1ccccc1F)C2=O	Gal4-VP16 FLuc inconclusive, RORg inh 8.91µM (no result: Luc counter)
O=C(Nc1nnc(-c2ccc3c(c2)CCCC3)o1)c1ccccc1	Gal4-VP16 FLuc 0.1µM, RORg inh 0.282µM
O=C(NNC(=O)c1cnccn1)c1ccc(Cl)cc1	Gal4-VP16 FLuc 16µM, RORg inh 8.9µM (no result: Luc counter)
O=C(O)/C=C\c1ccc(O)c(O)c1	none
CC[C@H](C)[C@H](NC(=O)[C@H](Cc1ccc(O)cc1)NC(=O)[C@H](Cc1cnc[nH]1)NC(=O)[C@H](CCCNC(=N)N)NC(=O)[C@H](CC(C)C)NC(=O)[C@H](C)NC(=O)[C@H](CO)NC(=O)[C@H](Cc1ccc(O)cc1)NC(=O)[C@H](Cc1ccc(O)cc1)NC(=O)[C@H](CCCNC(=N)N)NC(=O)[C@H](C)NC(=O)[C@H](CC(C)C)NC(=O)[C@H](CC(=O)O)NC(=O)[C@H](CCC(=O)O)NC(=O)[C@H](C)NC(=O)[C@@H]1CCCN1C(=O)[C@H](C)NC(=O)[C@H](CC(=O)O)NC(=O)[C@H](CCC(=O)O)NC(=O)CNC(=O)[C@@H]1CCCN1C(=O)[C@H](CC(N)=O)NC(=O)[C@H](CC(=O)O)NC(=O)[C@@H]1CCCN1C(=O)[C@H](CCCCN)NC(=O)[C@H](CO)NC(=O)[C@@H]1CCCN1C(=O)[C@@H](N)Cc1ccc(O)cc1)C(=O)N[C@@H](CC(N)=O)C(=O)N[C@@H](CC(C)C)C(=O)N[C@@H](CC(C)C)C(=O)N[C@H](C(=O)N[C@@H](CCCNC(=N)N)C(=O)N1CCC[C@H]1C(=O)N[C@@H](CCCNC(=N)N)C(=O)N[C@@H](Cc1ccc(O)cc1)C(N)=O)[C@@H](C)O	none (no result: Luc counter)

Bioassay records deposited in PubChem by National Center for Advancing Translational Sciences (NCATS).
